In the supplement of paper PMC6555819:

How the values were obtained:
Test in all cases: PBM binding z-score (relative to random genomic background probes); higher = stronger binding; sequences stand for … in GC…GCGATTGACAGCGTAGAATGAAGG
[1] = system: FXR:RXRa (NR concentration 270 nM, RXRa partner concentration 90 nM)
How it was run: (§1)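 On custom Agilent 4×180K arrays, double-stranded probes with 34-nt variable regions carried direct-repeat seeds, single-nucleotide variants, half-site ablations or random human genomic background. Ligand-free nuclear receptor dimers were applied for 1 h, and binding was read with antibodies against each partner (one per run). Binding z-scores come from regression-normalized fluorescence, with the random background probes as reference.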

[2] = system: LXRa:RXRa (NR concentration 270 nM, RXRa partner concentration 90 nM)
How it was run: as §1

[3] = system: LXRa homodimer (NR concentration 270 nM)
How it was run: as §1

[4] = system: LXRb:RXRa (NR concentration 270 nM, RXRa partner concentration 90 nM)
How it was run: as §1

[5] = system: LXRb homodimer (NR concentration 270 nM)
How it was run: as §1

[6] = system: PPARa:RXRa (NR concentration 270 nM, RXRa partner concentration 90 nM)
How it was run: as §1

[7] = system: PPARg:RXRa (NR concentration 180 nM, RXRa partner concentration 90 nM)
How it was run: as §1

[8] = system: PPARg:RXRa 270nM:90nM, anti-RXR (NR concentration 270 nM, RXRa partner concentration 90 nM)
How it was run: as §1

[9] = system: PPARg:RXRa 30nM:10nM, anti-RXR (NR concentration 30 nM, RXRa partner concentration 10 nM)
How it was run: as §1

[10] = system: PPARg:RXRa 90nM:30nM, anti-RXR (NR concentration 90 nM, RXRa partner concentration 30 nM)
How it was run: as §1

[11] = system: PPARg:RXRa DBDmut IVT, anti-RXR (DBD mutation: RXRa K156A/R161A, NR concentration 270 nM, RXRa partner concentration 90 nM)
How it was run: as §1

[12] = system: PPARg:RXRa IVT, anti-PPARg (NR concentration 270 nM, RXRa partner concentration 90 nM)
How it was run: as §1

[13] = system: PPARg DBDmut:RXRa IVT, anti-PPARg (DBD mutation: PPARg1 K132A/R137A, NR concentration 270 nM, RXRa partner concentration 90 nM)
How it was run: as §1

[14] = system: PPARg DBDmut IVT, anti-PPARg (DBD mutation: PPARg1 K132A/R137A, NR concentration 270 nM)
How it was run: as §1

[15] = system: PPARg homodimer (NR concentration 180 nM)
How it was run: as §1

[16] = system: PXR:RXRa (NR concentration 270 nM, RXRa partner concentration 90 nM)
How it was run: as §1

[17] = system: PXR homodimer (NR concentration 270 nM)
How it was run: as §1

[18] = system: RARa:RXR (NR concentration 270 nM, RXRa partner concentration 90 nM)
How it was run: as §1

[19] = system: RARa homodimer (NR concentration 270 nM)
How it was run: as §1

[20] = system: RARb:RXRa (NR concentration 270 nM, RXRa partner concentration 90 nM)
How it was run: as §1

Sequence | PBM binding z-score [1] | PBM binding z-score [2] | PBM binding z-score [3] | PBM binding z-score [4] | PBM binding z-score [5] | PBM binding z-score [6] | PBM binding z-score [7] | PBM binding z-score [8] | PBM binding z-score [9] | PBM binding z-score [10] | PBM binding z-score [11] | PBM binding z-score [12] | PBM binding z-score [13] | PBM binding z-score [14] | PBM binding z-score [15] | PBM binding z-score [16] | PBM binding z-score [17] | PBM binding z-score [18] | PBM binding z-score [19] | PBM binding z-score [20]
CCTACTGGGCCACGAAAGATCATTGATTCAGTGA | -0.333 | -0.132 | -0.275 | -0.437 | -0.666 | 0.946 | 1.67 | 1.31 | 0.112 | 0.519 | 5.69 | 5.25 | 0.632 | -0.411 | 0.215 | -0.421 | -0.111 | -0.0697 | -0.401 | 0.211
CCTGCTAGGTCATGGTCGGCTAATCTACAGTATG | 3.56 | 2.8 | -0.0293 | 1.91 | -0.492 | 3.56 | 2.32 | 2.78 | 0.716 | 1.99 | 4.22 | 3.41 | 0.753 | -0.172 | 1.51 | 1.41 | -0.226 | 2.46 | -0.276 | 3.93
CCTATTAGTTGCCCATAAGGGCAACCGAAGCTCG | 0.523 | 0.339 | 0.425 | 0.645 | 0.866 | 0.517 | 0.154 | 0.281 | -0.263 | 0.0446 | -0.00448 | 0.926 | 0.125 | 1.13 | 0.921 | 0.597 | 0.552 | 0.824 | 1.45 | 1.29
ACAGACAGGTGATGAAGGTAACCCAGGCTATCAT | -0.0743 | -0.103 | -0.116 | -0.241 | -0.475 | 0.302 | 0.814 | 0.0501 | 0.126 | -0.204 | -0.12 | 0.789 | 0.463 | 0.0514 | 0.225 | -0.103 | -0.0491 | 0.412 | -0.333 | 0.413
ACTATTAGTTGACTTAGGGCAAACGATACGACGC | 0.00537 | 0.0216 | 0.165 | 0.185 | 0.529 | 0.325 | 1.17 | 0.319 | 0.276 | 0.322 | 0.0351 | 0.568 | 1.39 | 1.52 | 0.392 | 0.274 | 0.0698 | 0.533 | 0.0866 | 0.712
TTACCAAGGTGAAGGCCGTTGATCCCTCTGTAGA | 0.294 | 0.227 | -0.606 | 0.138 | -0.941 | 1.33 | 0.354 | 1.33 | 0.659 | 0.916 | 1.67 | 2.18 | -0.266 | 0.1 | 0.061 | 0.0988 | -0.493 | 0.33 | -0.621 | 1.34
TCATATGGGTAAACAGGTGAAAGTCCGTAAGTTA | 0.13 | 0.314 | -0.0837 | 0.449 | -0.731 | 1.85 | 2.04 | 2.98 | 2.52 | 2.89 | 4.06 | 3.99 | 0.27 | 0.486 | 0.322 | 0.505 | 0.00205 | 0.571 | -0.0494 | 0.316
AATACAGGGTCATCGTAGGCCAGAGTTCGCACAG | 7.34 | 6.57 | 3.73 | 4.63 | 1.44 | 5.93 | 7.18 | 6.46 | 2.9 | 5.18 | 2.96 | 4.45 | 1.89 | 1.85 | 3.53 | 5.76 | 2.02 | 5.59 | 0.95 | 4.33
ACTATTATTTGACTTAGGGCAACCGATACGACGC | 0.71 | 0.925 | 1.54 | 0.685 | 1.46 | 0.557 | 1.15 | 0.779 | 0.924 | 0.948 | 0.814 | 0.633 | 1.79 | 2.46 | 2.16 | 0.502 | 1.69 | 0.728 | 3.4 | 1.21
TCTAGCAGGCCAGAGGGTCACTGAAGAGGTACGG | 0.95 | 1.08 | -0.818 | 1.01 | -1.1 | 2.79 | 1.69 | 2.79 | 1.92 | 2.4 | 1.24 | 0.963 | -0.7 | -1.2 | 0.503 | 1.53 | -0.448 | 2.29 | -0.0509 | 2.34
GCCGCTAGGTCAGGTTGGTCAGCTAACGGGTACG | 1.23 | 0.593 | -0.167 | 0.545 | -0.194 | 1.41 | 0.278 | 0.955 | -0.607 | 0.0187 | 2.34 | 1.64 | -0.905 | -1.32 | 0.576 | 0.356 | -0.526 | 0.716 | -0.74 | 3.27
CATACAAGGTCAGCTAGGCCAGAGTAGGGACGGC | 5.48 | 4.64 | 0.878 | 2.65 | 0.921 | 4.45 | 3.65 | 3.36 | 0.947 | 2.45 | 2.49 | 3.08 | 1.69 | 1.12 | 2.33 | 2.51 | 0.612 | 3.43 | 1.39 | 4.89
GCGAGTGGGGCAAAGCAGGTTACCATAAGGTTGG | 0.592 | 0.51 | -0.115 | 0.552 | -0.338 | 1.36 | 0.889 | 1.12 | -0.171 | 0.35 | 3.82 | 2.88 | -0.867 | -0.658 | 0.436 | 0.562 | -0.254 | 0.873 | 0.0402 | 1
CTAACAAGGTGAACAAGGTCGTTGATTACTATTC | 1.46 | 1.2 | 0.00841 | 1.71 | -0.084 | 2.7 | 1.75 | 1.73 | 0.38 | 1.18 | 4.02 | 3.71 | 0.498 | 0.744 | 0.877 | 2.67 | 1.4 | 2.21 | 0.514 | 2.27
CCGAATGGGGCATAAGGTTACCATAAGCCAGCCC | 0.489 | 2.03 | -0.224 | 0.966 | -0.843 | 2.15 | 2.29 | 3.95 | 1.7 | 3.62 | 0.417 | 1.24 | -1.29 | -1.15 | 0.844 | 0.477 | -0.466 | 1.55 | -0.315 | 1.79
CTACCAAGTTGAACAAGGTCGTTGATTACTATTC | 1.16 | 1.41 | 0.853 | 1.91 | 0.134 | 1.73 | 0.0728 | 0.171 | 0.12 | 0.362 | 0.743 | 0.688 | 0.967 | 0.704 | 1.45 | 2.65 | 4.18 | 1.96 | 1.44 | 1.29
TCTCGCAGGACACGAAGGTCAGAGCTTTCCAGAG | 1.36 | 1.16 | 0.275 | 1.43 | -0.948 | 1.92 | 0.556 | 1.75 | 1.75 | 1.74 | 1.49 | 0.67 | -1.01 | -1.42 | 0.787 | 1.44 | -0.0691 | 1.81 | -0.422 | 2.74
ATCGAAAGGCCGAAGGTGAGTATACCCACCCGAA | -0.216 | -0.00303 | -0.202 | -0.349 | -0.732 | 0.657 | 1.25 | 1.31 | 0.275 | 0.738 | -0.869 | 0.122 | -0.0521 | -0.507 | -0.197 | -0.245 | -0.678 | 0.273 | -0.544 | 1.04
TCGAGTAGGTCACCAATGGGGCATTCAGCTTTCT | 3.29 | 3.16 | -0.128 | 2.79 | -0.57 | 4.45 | 5.85 | 5.14 | 2.8 | 4.74 | 5.54 | 6.57 | 0.462 | 0.45 | 1.71 | 2.42 | -0.543 | 3.13 | -0.919 | 3.84
